Measured values: PubChem BioAssay
Calls of active or inactive are those of the source. No rule for the calls is given here.

experiment: Pseudomonas biofilm growth suppression – PAO1 strain, BacTiter-Glo luminescence, LB-PBS, primary screen (AID 1144); settings: P. aeruginosa PAO1 biofilm, 12 h, higher = more signal

z-score, inactive:
NCCCCCNC(=O)[C@@H]1C[C@@H]2C(=O)N3CCC[C@H]3C(=O)N2[C@@H]1c1cccc(OCCO)c1 -0.0862
C=CC[C@]1(C(=O)NCc2ccccc2)N=C(c2ccc(OCCCO)cc2)O[C@H]1c1ccccc1 -0.71
COCCOC(=O)N1C(=O)[C@@]2(c3cc(C#CCNC(N)=O)ccc31)[C@H](c1ccc(O)cc1)N1[C@H](c3ccccc3)[C@H](c3ccccc3)OC(=O)[C@H]1[C@@H]2C(=O)N1CCCCCCC1 -0.945
O=C1[C@H]2[C@H]3[C@H](O)[C@H](O)CC(=NO[C@@H]4O[C@H](CO)[C@@H](O)[C@H](O)[C@H]4O)[C@@H]3CC[C@H]2C(=O)N1Cc1ccc2c(c1)OCO2 0.572
O=C1[C@H]2[C@H]3[C@H](O)[C@H](O)CC(=NOCc4ccccc4)[C@@H]3CC[C@H]2C(=O)N1C1CCCCC1 0.774
O=C1[C@H]2[C@H]3[C@H](O)[C@H](O)CC(=NO[C@@H]4O[C@H](CO)[C@@H](O)[C@H](O)[C@H]4O)[C@H]3CC[C@H]2C(=O)N1Cc1ccc2c(c1)OCO2 1.58
O=C(NN=C1C[C@@H](O)[C@@H](O)[C@@H]2[C@@H]3C(=O)N(c4cccc(Oc5ccccc5)c4)C(=O)[C@@H]3CC[C@H]12)OCc1ccccc1 1.3
CC(C)CON=C1C[C@@H](O)[C@@H](O)[C@@H]2[C@@H]3C(=O)N([C@@H](C)c4ccccc4)C(=O)[C@@H]3CC[C@H]12 1.98
CC(=O)O[C@H]1C2=C(C(=O)[C@@H]3O[C@@H]31)[C@H]1C(C)O[C@@H]2[C@@]23C(=O)[C@@H]4O[C@@H]4[C@@H](O)C2=CO[C@H](C)[C@@H]13 (some centres undefined) 0.968
